# In ChEMBL document CHEMBL4649982, “Selective targeting of Bromodomains of the Bromodomain-PHD Fingers family impairs osteoclast differentiation” (ACS Chem Biol, 2017):
# Values joined by “and” are separate entries in the source; they are usually repeats but may differ in a detail not shown here. Identical values can stand only once.
# What was measured:
# [1] = target: Bromodomain-containing protein 4 (Homo sapiens) (UniProt O60885); details: Compound concentration 10.0 uM, Protein concentration 2.0 uM
# [2] = target: T1, Transcription intermediary factor 1-alpha (Homo sapiens) (UniProt O15164); details: Compound concentration 10.0 uM, Protein concentration 2.0 uM
# T1 sequence (whole entry): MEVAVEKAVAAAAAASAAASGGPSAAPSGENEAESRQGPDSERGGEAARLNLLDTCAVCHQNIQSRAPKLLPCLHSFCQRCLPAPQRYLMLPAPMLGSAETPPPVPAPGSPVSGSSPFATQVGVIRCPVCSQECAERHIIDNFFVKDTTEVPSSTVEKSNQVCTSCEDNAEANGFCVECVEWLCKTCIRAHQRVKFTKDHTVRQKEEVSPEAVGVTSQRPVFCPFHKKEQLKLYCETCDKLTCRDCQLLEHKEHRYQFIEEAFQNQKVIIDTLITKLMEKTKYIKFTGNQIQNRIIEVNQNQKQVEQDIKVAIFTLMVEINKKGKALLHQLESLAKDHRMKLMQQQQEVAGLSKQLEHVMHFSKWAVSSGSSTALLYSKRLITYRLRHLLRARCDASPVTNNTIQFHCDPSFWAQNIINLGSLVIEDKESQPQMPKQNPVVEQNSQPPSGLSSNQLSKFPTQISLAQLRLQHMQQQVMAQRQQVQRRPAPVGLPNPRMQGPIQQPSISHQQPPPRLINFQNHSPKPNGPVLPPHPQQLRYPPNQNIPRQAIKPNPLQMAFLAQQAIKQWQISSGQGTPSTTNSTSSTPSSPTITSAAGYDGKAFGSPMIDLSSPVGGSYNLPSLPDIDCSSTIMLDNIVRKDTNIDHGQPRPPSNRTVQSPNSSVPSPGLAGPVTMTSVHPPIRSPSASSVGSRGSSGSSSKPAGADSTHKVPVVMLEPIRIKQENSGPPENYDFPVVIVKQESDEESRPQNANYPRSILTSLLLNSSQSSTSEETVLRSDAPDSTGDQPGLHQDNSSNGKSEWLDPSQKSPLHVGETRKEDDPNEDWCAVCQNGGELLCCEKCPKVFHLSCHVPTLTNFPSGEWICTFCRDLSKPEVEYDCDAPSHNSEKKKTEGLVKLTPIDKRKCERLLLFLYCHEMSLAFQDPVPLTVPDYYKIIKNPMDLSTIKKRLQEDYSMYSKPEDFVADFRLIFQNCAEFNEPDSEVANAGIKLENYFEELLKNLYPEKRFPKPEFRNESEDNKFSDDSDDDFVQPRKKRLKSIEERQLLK
structure (smiles),measurement,setting,value
COc1cc2c(cc1NS(=O)(=O)c1ccc(Br)cc1C)n(C)c(=O)n2C,ΔTm,[1],1.42 °C and 2.26 °C
same,ΔTm,[2],2.87 °C
